SMN2 splice up: qHTS Assay for Enhancers of SMN2 Splice Variant Expression; Potency, µM (doses to about 46.1 µM), for inactives: at the highest dose activity change, positive = activation, hits mostly activators; AID 1458, 2008; HEK293 SMN2-luciferase splicing reporter, luminescence, 30-36 h; 2.8% of 210,000 active; further: % of control where 0% means no effect; nearly all actives have a fitted effect of over 55% in size
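HEK293 cells carry an SMN2 […]–luciferase reporter in which exon 7 inclusion puts luciferase in frame. Cells were plated 10-12 h before compound addition, then incubated 30-36 h at 37C. ONE-Glo luminescence was read; sodium butyrate at 4.5 mM final served as control.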
FLuc counter: qHTS profiling assay for firefly luciferase inhibitor/activator using purifed enzyme and Km concentrations of substrates (counterscreen for miR-21 project); 6.9% of 360,000 active; Luciferin 4-monooxygenase (Photinus pyralis), P08659; purified FLuc, Km substrates, luminescence inhibition; Potency, µM (titrated, usually from 57.5 µM), for inactives: at the top dose activity change, negative = inhibition, hits mostly inhibitors;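 further: plate controls were vehicle for no effect and reference inhibitor for full effect; nearly all actives have a fitted effect of over 55% in size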
Target sequence (P08659 whole entry, looked up): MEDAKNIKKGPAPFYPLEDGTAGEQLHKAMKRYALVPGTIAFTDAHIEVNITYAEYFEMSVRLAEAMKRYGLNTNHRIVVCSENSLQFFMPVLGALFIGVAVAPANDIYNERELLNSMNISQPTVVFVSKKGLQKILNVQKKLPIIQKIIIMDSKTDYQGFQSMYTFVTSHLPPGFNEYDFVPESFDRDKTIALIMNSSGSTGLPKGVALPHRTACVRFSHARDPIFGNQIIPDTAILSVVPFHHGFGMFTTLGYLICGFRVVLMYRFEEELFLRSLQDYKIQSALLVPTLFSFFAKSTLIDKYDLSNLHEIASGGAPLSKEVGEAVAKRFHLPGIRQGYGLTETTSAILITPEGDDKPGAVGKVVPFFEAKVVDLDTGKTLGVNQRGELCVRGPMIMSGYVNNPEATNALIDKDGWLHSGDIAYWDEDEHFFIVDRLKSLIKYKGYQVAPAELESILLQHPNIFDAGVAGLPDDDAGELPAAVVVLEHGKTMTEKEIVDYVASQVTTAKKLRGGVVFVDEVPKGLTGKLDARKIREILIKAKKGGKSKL
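Purified P. pyralis luciferase (10nM final) with 10uM D-luciferin and 10uM ATP (Km levels) in 50mM Tris acetate pH 7.5, 10mM Mg acetate, 0.01% Tween-20, 0.05% BSA; qHTS 6-point titration, ~60 µM downward; luminescence read.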
ELG1 genotox: qHTS screen for small molecules that induce genotoxicity in human embryonic kidney (HEK293T) cells expressing luciferase-tagged ELG1; HEK293T ELG1-luciferase reporter, luminescence, 16 h; Potency, µM (titrated, usually from 46 µM), inactives show top-dose activity change, positive = activation, usual class: activators; 1.3% of 330,000 active; AID 504466, 2011; further: % of control where 0% means no effect; nearly all actives have a fitted effect of over 60% in size
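Cells (2,000/well) expressing the ELG1-luciferase fusion are dosed by pin tool and kept 16 hr at 37 °C, 5% CO2. Signal comes from ONE-Glo luciferase reagent after 30 min at room temperature.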
NPC1 promoter act: qHTS Assay for NPC1 Promoter Activators; Huh7 NPC1 promoter luciferase reporter, 24 h; Potency, µM (top dose mostly 9.22 µM), for the others: at the top dose activation, most hits filed as activators; 2.4% of 320,000 active; AID 485313, 2010; further: % of control where 0% means no effect; nearly all actives have a fitted effect of over 60% in size
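Huh7 cells stably carrying NPC1 promoter–luciferase, plated in Opti-MEM with 10% FBS for 2 h, were exposed to compound in DMSO for 24 h at 37 °C; luciferase reagent was added for 10 min and luminescence read.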
Rab9 promoter act: qHTS Assay for Rab9 Promoter Activators. Huh7 Rab9 promoter-luciferase reporter, luminescence, 24 h. Potency, µM (series often up to 9.22 µM), for the others: at the highest dose activation, negative = inhibition, most hits filed as activators. 2.8% of 320,000 active; further: % of control where 0% means no effect; nearly all actives have a fitted effect of over 60% in size
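Using Huh7 cells stably transfected with Rab9 promoter–luciferase, compounds were incubated 24 h at 37 °C, 5% CO2; luciferase luminescence was read 10 min after reagent addition.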
ELG1 repair inh: qHTS screen for small molecules that inhibit ELG1-dependent DNA repair in human embryonic kidney (HEK293T) cells expressing luciferase-tagged ELG1; HEK293T ELG1-luciferase reporter, luminescence, 16 h; DNA damage induced by 5-fluorouridine; Potency, µM (highest dose often 46.1 µM), for the others: at the highest dose activity change, negative = inhibition, hits mostly inhibitors; 2.3% of 330,000 active; further: on the % scale 0 is the no-effect control and ±100 the full control effect; nearly all actives have a fitted effect of over 55% in size
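Cells (2,000 per well) received 5-fluorouridine plus test compound or DMSO and were incubated 16 hr at 37 °C, 5% CO2. Luciferase activity was read by luminescence 30 min after ONE-Glo addition; signal suppression marked inhibition of damage-induced ELG1 function.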
* hit, by the source's call; ? = inconclusive; · = not tested or not shown; [ ] = dose if it differs, or a comment. In the library only some 9.2% were active in any assay of this set; here they are far more common. The call rests on the fitted dose curve; in most records, active means well fitted curve in the direction sought with a large enough effect; inconclusive means small, poorly fitted or top-dose-only effect, or another doubt; inactive means no such curve, though single readings can be large; an effect the other way counts as inactive or inconclusive. Potency means the concentration at half of the fitted maximal effect.

SMILES	SMN2 splice up	FLuc counter	ELG1 genotox	NPC1 promoter act	Rab9 promoter act	ELG1 repair inh
C[C@H]1C2C=C[C@H]1[C@@H](C(=O)O)[C@@H]2c1c2ccc(=O)c(O)c-2oc2c(O)c(O)ccc12	-3.0%[9.22 µM]	·	·	·	·	·
C=CCn1c(O)c(C(C)=Nc2cc(OC)ccc2OC)c(=O)[nH]c1=O	10.2%	0.4%	23.1µM*	-2.9%	15.0%	0.0%
Clc1cccc(SC2CCNCC2)n1	0.8%	·	·	·	·	·
NC(=O)c1ncn([C@H]2O[C@@H](CO)[C@@H](O)[C@@H]2O)n1	3.8%[20.6 µM]	·	·	·	·	·
OC[P+](CO)(CO)CO	0.9%	·	·	·	·	·
c1ccc2c(c1)CCNC2	-6.3%	·	·	·	·	·
Cc1ccc(Cl)cc1N1CCN(C(=O)C2CCCN(S(=O)(=O)c3ccc(Br)s3)C2)CC1 (configuration not stated)	-31.8%	1.4%	·	·	·	·
CCOc1ccc(N)cc1	-3.5%	·	·	·	·	·
COc1cccc(C(=O)C2CCCN(Cc3ccc(F)cc3)C2)c1 (configuration not stated)	·	7.5%	-1.5%	-0.9%	-11.0%	0.1%
Cn1c(=O)cc(SCC(=O)N2CCC3(CC2)OCCO3)c2ccc(Cl)cc21	20µM*	1.0%	14.2%	-1.3%	-2.4%	?
CC(C)[C@@H](Br)C(=O)NCC(=O)O	-8.1%[9.22 µM]	·	·	·	·	·
N#CCCn1cc(C=C2C(=O)NC(=O)NC2=O)c(-c2ccccc2)n1	-1.3%	?	0.1%	-0.6%	-0.8%	1.5%
O=C(O)c1ccc(-n2c(O)c(/C=C3\C=Nc4ccccc43)c(=O)[nH]c2=O)cc1	·	19µM*	0.4%	2.1%	-4.5%	-2.2%
O=C1N=C(N2CCCCC2)SC1=C1CCCCC1	28.6%	13.5µM*	16.4µM*	?	2.82µM*	?
O=C(Cc1ccccc1)OCC(=O)c1ccccc1	·	6.75µM*	-2.0%	-3.9%	-0.1%	?
CC(=O)C(Sc1ncnc2c1nnn2-c1ccc(F)cc1)C(=O)N(C)C (configuration not stated)	?	?	5.5%	-2.8%	28.2%	?
Cc1ccc(/C=C2\C(=O)NC(=S)N(c3ccccc3F)C2=O)s1	4.7%	?	-18.0%	-5.2%	-3.5%	23.1µM*
COc1ccc(C(=O)N/N=C/C23CC[C@@H](O)CC2(O)CC[C@@H]2[C@@H]3CCC3(C)C(C4=CC(=O)OC4)CCC23O)cc1 (some centres not stated)	·	-7.7%	-12.6%	-3.2%	-1.5%	?
CC[C@@]1(C(=O)OC)N[C@H](CN(C)C(=O)c2ccc(C(C)(C)C)cc2)[C@@H]2C(=O)N(Cc3ccccc3)C(=O)[C@@H]21	·	·	-7.6%	·	·	11.6µM*
Cc1ccc(S(=O)(=O)N2CCCC2c2cccnc2)cc1 (configuration not stated)	·	-1.3%	-0.9%	-3.8%	1.6%	0.4%
Cc1ccc(S(=O)(=O)NP(=O)(Oc2ccccc2)Oc2ccccc2)cc1	-25.8%	5.9%	1.2%	0.5%	-2.1%	0.0%
COc1ccc(N2C(=O)CC(N3CCC(n4c(=O)[nH]c5ccccc54)CC3)C2=O)cc1 (configuration not stated)	-5.0%	0.3%	1.9%	5.9%	-4.9%	0.4%
CC[C@]1(OC(=O)CN)C(=O)OCc2c1cc1n(c2=O)Cc2cc3ccccc3nc2-1	-30.4%[9.22 µM]	·	·	·	·	·
O=C1/C(=C\c2ccc([N+](=O)[O-])cc2)N2CCC1CC2	-16.6%	2.3%	-0.5%	-3.3%	2.2%	19.2%
CC(C)(C)c1csc(NC(=O)Nc2ccccc2)n1	7.94µM*	3.38µM*	-0.9%	3.98µM*	1.78µM*	?
SMILES	SMN2 splice up	FLuc counter	ELG1 genotox	NPC1 promoter act	Rab9 promoter act	ELG1 repair inh
N#CC(C#N)=NNc1ccc(-n2ccc(C(F)(F)F)n2)cc1	·	15.1µM*	-15.9%	-35.5%	-40.7%	?
O=c1[nH]c(=S)[nH]c(O)c1N=Nc1ccc(SC(F)F)cc1	·	1.2µM*	6.51µM*	3.16µM*	3.16µM*	?
O=C(NCc1ccc(Cl)cc1)C1CCN(C(=O)c2cnn(-c3ccccc3)c2-n2cccc2)CC1	-43.0%	-10.4%	·	·	·	·
CCCCn1c(N)c(C(=O)OCCOC)c2nc3ccccc3nc21	·	-11.9%	-5.5%	-5.5%	-0.1%	8.2µM*
O=C1NC(=O)C(=Cc2ccc(N3CCN(C(=O)c4ccccc4)CC3)c([N+](=O)[O-])c2)C(=O)N1	·	21.3µM*	1.0%	-0.2%	1.6%	-3.2%
CC[C@@]1(O)C(=O)OCc2c1cc1n(c2=O)Cc2cc3c(O)cccc3nc2-1	-34.0%	·	·	·	·	·
CCCOC(=O)c1c(N)n(Cc2cccs2)c2nc3ccccc3nc12	-5.4%	3.7%	-12.0%	-3.2%	1.1%	20.6µM*
Cc1ccc(N=C=O)cc1N=C=O	4.2%	·	·	·	·	·
O=C(Cl)c1ccccc1F	-8.1%	·	·	·	·	·
O=C(CCn1c(=O)oc2ccccc21)N1CCN(C(c2ccccc2)c2ccccc2)CC1	-24.1%	-1.2%	-12.5%	-0.4%	0.2%	13µM*
CN(C)c1ccc(/C=C2/C(=N\O)C3CCN2CC3)cc1	·	19µM*	?	?	2.82µM*	?
O=C(NCc1cc(C(F)(F)F)ccc1Cl)c1cccc2c1C(=O)c1ccc(Cl)cc1S2(=O)=O	·	·	1.8%	·	·	?
COc1cc2c(cc1OC)[C@@]13CCN4C=C5CCO[C@H]6CC(=O)N2[C@@H]1C6[C@H]5C[C@H]43 (some centres not stated)	-12.9%[9.22 µM]	·	·	·	·	·
O=C(CCc1nnc(CCCCc2ccccc2)o1)N1CCCC(O)C1 (configuration not stated)	·	-15.2%	5.7%	-1.4%	7.6%	?
Cc1ccc(OCCOc2cccc(C=C3C(=O)NC(=O)NC3=O)c2)cc1	·	8.49µM*	2.7%	0.316µM*	0.316µM*	?
Cc1nn(C(C)(C)C)c(C)c1/C=N/OC(=O)Nc1ccc(Cl)cc1	·	0.0953µM*	-3.2%	-38.4%	-39.2%	?
Fc1cccc(F)c1-c1nc(-c2ccc(Cl)cc2)no1	·	5.36µM*	?	3.98µM*	2.82µM*	?
O=C(c1cc2c(s1)-c1ccccc1OC2)N1CCC2(CC1)OCCO2	5.62µM*	6.75µM*	?	?	0.891µM*	?
Cc1ccc(-n2c(/C=C/c3ccc4c(c3)OCO4)nc3ccccc3c2=O)cc1	-12.1%	-19.8%	-5.0%	0.1%	-3.1%	18.4µM*
O=C(O)CCn1cc(C=C2C(=O)NC(=S)NC2=O)c(-c2cc3ccccc3oc2=O)n1	-25.0%	16.9µM*	0.3%	1.5%	11.5%	-15.8%
CC(C)OCCCNC(=O)c1c(N)n(CC2CCCO2)c2nc3ccccc3nc12 (configuration not stated)	-14.4%	-2.4%	-7.7%	-4.1%	-7.1%	9.2µM*
c1ccc(NC2=Nc3ccccc3CC2)cc1	11.2%	?	16.4µM*	?	?	?
COc1cccc(-n2c(/C=C/c3ccc(O)c(O)c3)nc3ccccc3c2=O)c1	·	?	1.4%	-12.3%	-5.1%	8.2µM*
